# FEN1 inhibitor – blocks human flap endonuclease 1; Recombinant FEN1 flap cleavage, fluorescence, 15 min; Potency, µM (series often up to 114 µM), for the others: at the highest dose activity change, negative = inhibition, actives largely listed as inhibitors; 0.35% of 390,000 active; further: nearly all actives have a fitted effect of over 65% in size
#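 Steps: FEN1 (10 nM) dispensed; compound added by pin tool; 15 min at room temperature; substrate added to 50 nM final; reads at 0 min and 15 min; data normalized and fitted (four-parameter Hill).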
# BLM helicase inh – Bloom syndrome helicase (human) inhibition. 0.2% of 350,000 active. recombinant BLM DNA unwinding, fluorescence dequenching. P54132. Potency, µM (series often up to 56.1 µM), inactives show at the top dose activity change, negative = inhibition, actives largely listed as inhibitors;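 further: plate controls were vehicle for no effect and no enzyme for full effect; nearly all actives have a fitted effect of over 35% in size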
# APE1 inh-1 – inhibitors of human APE1 endonuclease; recombinant APE1, TAMRA/BHQ-2 abasic DNA cleavage fluorescence; Potency, µM (highest dose often 65.8 µM), for the others: at the top dose activity change, negative = inhibition, most hits filed as inhibitors; 0.35% of 350,000 active; AID 2517;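 further: plate controls were vehicle for no effect and reference inhibitor for full effect; nearly all actives have a fitted effect of over 55% in size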
#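 Kinetic fluorescence read (525 ex/598 em nm, three reads 60 s apart) of AP-site incision; signal = third minus first read. Enzyme 0.75 nM, dual-labelled THF duplex 50 nM, compound preincubation 15 min RT.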
# WRN inhibitor – blocks human WRN helicase | Q14191 | WRN helicase unwinding, fluorescent forked duplex, kinetic | Potency, µM (series often up to 114 µM), for the others: at the top dose activity change, negative = inhibition, most hits filed as inhibitors | 0.46% of 360,000 active | AID 651768; further: nearly all actives have a fitted effect of over 55% in size
#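 Enzyme (20 nM final) and test compound sit together 15 min at room temperature before substrate addition. Substrate is a single-forked duplex oligonucleotide (100 nM) labelled with fluorophore and quencher, with 2 mM ATP; helicase unwinding raises red fluorescence, read kinetically.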
# RECQ1 inh-1 – RECQ1 (human) helicase inhibition. AID 2549. RECQ1 DNA unwinding, red fluorescence kinetic read. Potency, µM (top dose mostly 57.3 µM), inactives show at the top dose activity, negative = inhibition, usual class: inhibitors. 0.54% of 240,000 active;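 further: plate controls were vehicle for no effect and no enzyme for full effect; nearly all actives have a fitted effect of over 30% in size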
# Target sequence (P46063 whole entry, looked up): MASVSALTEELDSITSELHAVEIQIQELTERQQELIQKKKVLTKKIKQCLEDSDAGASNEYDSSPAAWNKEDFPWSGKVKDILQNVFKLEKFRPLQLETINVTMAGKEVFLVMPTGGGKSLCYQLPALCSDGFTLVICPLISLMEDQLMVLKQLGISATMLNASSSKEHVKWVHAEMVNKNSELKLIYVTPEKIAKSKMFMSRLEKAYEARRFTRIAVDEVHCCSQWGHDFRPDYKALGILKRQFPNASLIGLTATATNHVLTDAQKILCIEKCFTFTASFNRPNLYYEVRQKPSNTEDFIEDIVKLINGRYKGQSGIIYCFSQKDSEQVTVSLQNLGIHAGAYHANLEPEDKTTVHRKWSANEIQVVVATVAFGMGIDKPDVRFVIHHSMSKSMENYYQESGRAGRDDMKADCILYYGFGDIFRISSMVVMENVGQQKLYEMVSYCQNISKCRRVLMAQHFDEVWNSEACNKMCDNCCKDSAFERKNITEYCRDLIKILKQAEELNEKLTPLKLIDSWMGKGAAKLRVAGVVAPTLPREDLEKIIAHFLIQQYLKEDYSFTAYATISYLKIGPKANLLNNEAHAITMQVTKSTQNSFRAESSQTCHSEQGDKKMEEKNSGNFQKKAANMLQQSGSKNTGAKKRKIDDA
#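 50 nM RECQ1T1 preincubated 15 min with compound in Tris pH 8.0 buffer with MgCl2, DTT, Tween-20 and 2.5 ug/ml poly(dI-dC); started with 200 nM TAMRA/BHQ-2 forked duplex and 2 mM ATP. Unwinding read as fluorescence (525/598 nm), two reads 2 h apart.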
# APE1 dye cs – DNA dye displacement counter-screen activity; shares compounds with APE1 inh-1; DNA fluorescent dye displacement counterscreen, fluorescence; Potency, µM (doses to about 28.5 µM), inactives show at the top dose activity change, negative = inhibition, hits mostly inhibitors; 7% of 480 active; AID 2564;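 further: loss of thiazole orange fluorescence as the dye is displaced from duplex DNA; 0% = ThO with dsDNA and no compound and -100% = ThO without dsDNA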
# EndoIV counter – counter-screen for APE1 inhibitors: inhibitors of E. coli endonuclease IV; shares compounds with APE1 inh-1; E. coli Endo IV, fluorogenic AP-site DNA cleavage; Potency, µM (top dose mostly 27.1 µM), for the others: at the highest dose activity change, negative = inhibition, most hits filed as inhibitors; 4% of 560 active; AID 2565;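 further: plate controls were uninhibited enzyme wells for no effect and no enzyme buffer wells for full effect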
# APE1 inh-2 – APE1 (human) endonuclease inhibition, confirmation; shares compounds with APE1 inh-1; purified APE1, fluorogenic abasic-site DNA cleavage; Potency, µM (titrated, usually from 57.1 µM), without a hit: at the highest dose activity change, negative = inhibition, most hits filed as inhibitors; 44% of 750 active; AID 2572; further: nearly all actives have a fitted effect of over 30% in size
# APE1 FP – compounds that displace a DNA probe from human APE1; shares compounds with APE1 inh-1; APE1 binding to TAMRA-labelled double-stranded DNA, fluorescence polarization displacement; Potency, µM (titrated, usually from 28.5 µM), inactives show top-dose activity, negative = inhibition, hits mostly inhibitors; 7% of 480 active; AID 2573
# RECQ1 conf – confirmation of human RECQ1 helicase inhibitors | 28% of 610 active | RECQ1 helicase DNA unwinding, fluorescence | Potency, µM (highest dose often 229 µM), without a hit: top-dose activity change, negative = inhibition, most hits filed as inhibitors | AID 2708 | shares compounds with RECQ1 inh-1; further: nearly all actives have a fitted effect of over 45% in size
# RECQ1 ADP FP – displaces ADP in a fluorescence polarization counter-screen for RECQ1 hits; shares compounds with RECQ1 inh-1; ADP fluorescence polarization displacement counterscreen; Potency, µM (series often up to 228 µM), without a hit: at the top dose activity change, negative = inhibition, hits mostly inhibitors; 27% of 530 active; AID 2711; further: nearly all actives have a fitted effect of over 45% in size
# RECQ1 inh-2 – blocks human RECQ1 DNA unwinding | 15% of 1,100 active | recombinant RECQ1 DNA unwinding, red fluorescence | Potency, µM (doses to about 119 µM), for inactives: top-dose activity, negative = inhibition, hits mostly inhibitors | shares compounds with RECQ1 inh-1 | AID 504841; further: nearly all actives have a fitted effect of over 50% in size
# Active calls of the source: *; i = inactive; ? = inconclusive; . = not tested or not shown; ! = not active in a repeat; [ ] = dose if it differs, or a comment. Compounds with a hit are over-represented: about 0.87% of the library has one in this group of screens. The call rests on the fitted dose curve; in most records, active means well fitted curve in the direction sought with a large enough effect; inconclusive means small, poorly fitted or top-dose-only effect, or another doubt; inactive means no such curve, though single readings can be large; an effect the other way counts as inactive or inconclusive. Unless noted, on the % scale 0 is the no-effect control and ±100 the full control effect; potency means the concentration at half of the fitted maximal effect.
SMILES,FEN1 inhibitor,BLM helicase inh,APE1 inh-1,WRN inhibitor,RECQ1 inh-1,APE1 dye cs,EndoIV counter,APE1 inh-2,APE1 FP,RECQ1 conf,RECQ1 ADP FP,RECQ1 inh-2
O=C(/C=C/c1ccc(O)c(O)c1)OC1C(O)CC(OC(=O)/C=C/c2ccc(O)c(O)c2)(C(=O)O)CC1O (centres undefined),-1.5%,5.7%,?,-2.7%,-1.7%,-6.6%,104.4%,-11.3%[24.4 µM],?,5.7%,-3.3%,.
O=C(NCCc1ccc(Cl)cc1)c1ccc2c(c1)N(Cc1cccc(Cl)c1)C(=O)c1ccccc1S2(=O)=O,10.5%,-7.0%,.,.,.,.,.,.,.,.,.,.
O=C(Nc1ccc(N2CCOCC2)cc1)c1ccc2nc(-c3ccco3)c(-c3ccco3)nc2c1,10.7%,-9.6%,-6.4%,-9.0%,-7.8%,.,.,.,.,.,.,.
COC(=O)CCCC1=CC2=CC(=O)C(C)(OC(=O)c3cccs3)C(=O)C2=CN1Cc1ccco1 (centres undefined),-0.8%,-9.9%[12.4 µM],?,-19.1%[57.1 µM],?,1.9%,-1.6%,-11.5%[24.4 µM],?,.,.,9.2%
CCOC(=O)C1CCCN(C(=O)c2ccc3c(c2)N(Cc2ccc(Cl)cc2)C(=O)c2ccccc2S3=O)C1 (centres undefined),-20.6%,-7.9%,.,.,.,.,.,.,.,.,.,.
CCCCC1=CC2=C(c3ccco3)C(=O)C(C)(OC(=O)c3ccc(OC)cc3)C(=O)C2=CN1Cc1ccco1 (centres undefined),-1.7%,?,7.08µM*,-0.2%,6.31µM*!,-9.5%,-3.3%,?,-4.2%,.,.,-8.8%
N#Cc1c(-c2ccccc2)nc(SCC(=O)Nc2nnc(C(F)(F)F)s2)[nH]c1=O,-5.9%,1.5%,-3.7%,-30.8%,25.4%,.,.,.,.,.,.,.
CCc1nnc(SCc2nc(-c3ccccc3)oc2C)c2cc3sccc3n12,-4.2%,-11.5%,.,.,.,.,.,.,.,.,.,.
Nc1cc2nc[nH]c2cc1N,-12.7%,?,-6.6%,?,1.78µM*,.,.,?,.,8.1%[114 µM],?,.
O=C(CSc1nnc(-c2cccc([S+](=O)([O-])N3CCCC3)c2)n1-c1ccccc1)Nc1cccc(F)c1,.,.,40.0%,.,.,.,.,.,.,.,.,.
COc1ccc(CCn2c(O)cc3nn(-c4nc5ccccc5s4)c(=O)c-3c2C)cc1,?,-26.6%,31.6µM*,?,25.1µM*,?,9.1%,15.8µM*,3.7%,20.3%[114 µM],-3.3%[91.9 µM],-14.7%
CC(C)c1cnc2c(c1SCC(=O)c1ccccc1)c(=O)n(C)c(=O)n2C,-12.2%,-4.2%,.,.,.,.,.,.,.,.,.,.

# Source: PubChem BioAssay (National Center for Advancing Translational Sciences (NCATS))
